Laboratory results taken from PMC4242493, “Sequence specificity incompletely defines the genome-wide occupancy of Myc”.
In all, about 33,000 sequences were measured (“normalized occupancy”: median about 0.075, highest 2% from about 0.095 on). The full list was thinned out, with the highest values kept by preference.

Biological target: MaxL homodimer (Homo sapiens, UniProt P61244 1-160)
Test: universal protein-binding microarray (PBM); PBS-based mixture, 10 nM His-tagged protein dimer, 2% milk, 200 ng/uL BSA, 50 ng/uL salmon testes DNA, 0.02% TX-100; detection with Alexa 488 anti-His antibody;; high values mean tight binding
Conditions: protein: recombinant; tags: C-terminal His-tag (pET21a); chain copies: 2; dsDNA, one strand shown
How it was run: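 His-tagged protein dimer at 10 nM was bound to Agilent 4 x 44 K 'all 10-mer' universal arrays and detected with 10 ng/μL fluorophore-conjugated anti-His antibody on a GenePix 4400A, giving an intensity per 8-mer. Binding occupancy normalises each intensity to the top-ranked one.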

Chain of MaxL homodimer (P61244 whole entry): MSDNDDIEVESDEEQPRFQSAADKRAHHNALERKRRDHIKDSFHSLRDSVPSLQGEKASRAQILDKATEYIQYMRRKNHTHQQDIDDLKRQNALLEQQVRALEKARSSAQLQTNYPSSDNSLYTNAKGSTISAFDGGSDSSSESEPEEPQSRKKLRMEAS

Row | Sequence | binding signal
1 | CAACGTGG | 0.154 normalized occupancy
2 | ACCCACCA | 0.088 normalized occupancy
3 | AGTATTAT | 0.0827 normalized occupancy
4 | ACGCACAA | 0.0775 normalized occupancy
5 | ACATGCAA | 0.0826 normalized occupancy
6 | CTGCAGCA | 0.0755 normalized occupancy
7 | GATGCTGC | 0.078 normalized occupancy
8 | GCATACCA | 0.0835 normalized occupancy
9 | ATCATTCG | 0.0804 normalized occupancy
10 | AGAATGGC | 0.0756 normalized occupancy
11 | AGGAACAG | 0.0793 normalized occupancy
12 | CACGAGAA | 0.0893 normalized occupancy
13 | GGACCGAC | 0.0727 normalized occupancy
14 | GCCATCAC | 0.0781 normalized occupancy
15 | CATTTGAG | 0.0913 normalized occupancy
16 | GCATGGTA | 0.106 normalized occupancy
17 | ACAACGTG | 0.149 normalized occupancy
18 | CCGCATTC | 0.072 normalized occupancy
19 | AAACAAAG | 0.0763 normalized occupancy
20 | CCCGGTAG | 0.0721 normalized occupancy
21 | CGCCATGA | 0.0842 normalized occupancy
22 | CCATGCCG | 0.1 normalized occupancy

Row | Sequence | binding signal
23 | CATGCCGA | 0.102 normalized occupancy
24 | CACATGGA | 0.162 normalized occupancy
25 | CAATTAAA | 0.0744 normalized occupancy
26 | CACGTTCG | 0.0852 normalized occupancy
27 | AGGAAAAC | 0.075 normalized occupancy
28 | GAAAAGAA | 0.0746 normalized occupancy
29 | GATCATCC | 0.0784 normalized occupancy
30 | CCATATCG | 0.083 normalized occupancy
31 | ATATGTTA | 0.0924 normalized occupancy
32 | GGCGTGAA | 0.0776 normalized occupancy
33 | GCGTGGCA | 0.121 normalized occupancy
34 | CCTTAGGC | 0.0728 normalized occupancy
35 | GATCACCC | 0.0786 normalized occupancy
36 | CCGCATGC | 0.128 normalized occupancy
37 | ATGCATCC | 0.0863 normalized occupancy
38 | AAGCTACG | 0.0726 normalized occupancy
39 | CATGGTCA | 0.0991 normalized occupancy
40 | ACGGTTAA | 0.0751 normalized occupancy
41 | ATGCTTTC | 0.0842 normalized occupancy
42 | CACAATGG | 0.0783 normalized occupancy
43 | CAACGTGA | 0.118 normalized occupancy
44 | CAAGAGGG | 0.0744 normalized occupancy

Row | Sequence | binding signal
45 | ACGCACGG | 0.0828 normalized occupancy
46 | AGGTGATG | 0.0834 normalized occupancy
47 | ATACGTTC | 0.0794 normalized occupancy
48 | GGACGTGA | 0.0764 normalized occupancy
49 | AAGAATTG | 0.0747 normalized occupancy
50 | CTTCACCA | 0.085 normalized occupancy
51 | CACGCACC | 0.0913 normalized occupancy
52 | GACATGAA | 0.0775 normalized occupancy
53 | AAACTAAC | 0.0741 normalized occupancy
54 | AAGAAGGA | 0.0794 normalized occupancy
55 | AACGCATT | 0.0767 normalized occupancy
56 | AACGTGAG | 0.0854 normalized occupancy
57 | CACGTGGA | 0.768 normalized occupancy
58 | ATCGCGTA | 0.0764 normalized occupancy
59 | TCACGCCA | 0.0851 normalized occupancy
60 | CACGAGAC | 0.1 normalized occupancy
61 | CAGGTGGA | 0.0861 normalized occupancy
62 | GCATGTAC | 0.0973 normalized occupancy
63 | CTGTGGCA | 0.0739 normalized occupancy
64 | CGCACGCG | 0.121 normalized occupancy
65 | AAAGCACT | 0.0757 normalized occupancy
66 | CAAATGAC | 0.0825 normalized occupancy

Row | Sequence | binding signal
67 | CGGGTGGC | 0.0775 normalized occupancy
68 | ACCACATC | 0.0807 normalized occupancy
69 | TACTTCTA | 0.0754 normalized occupancy
70 | CCATGAGG | 0.112 normalized occupancy
71 | ATACGCAC | 0.0799 normalized occupancy
72 | ACGCGCCC | 0.0753 normalized occupancy
73 | ATATGCGC | 0.085 normalized occupancy
74 | GTATGCGA | 0.0727 normalized occupancy
75 | ACACGTAG | 0.0822 normalized occupancy
76 | TCCATGCA | 0.0861 normalized occupancy
77 | CGCTGACA | 0.0773 normalized occupancy
78 | ACGCATGC | 0.124 normalized occupancy
79 | GCATGGCA | 0.102 normalized occupancy
80 | CAAGGAAC | 0.079 normalized occupancy
81 | CCATGGTC | 0.0849 normalized occupancy
82 | CCGTCTAA | 0.0757 normalized occupancy
83 | CAGCAATG | 0.082 normalized occupancy
84 | GTCCTCAC | 0.0765 normalized occupancy
85 | TGTTACAA | 0.0777 normalized occupancy
86 | AGGGCATA | 0.0779 normalized occupancy
